The values below come from PubChem BioAssay AID833 (The Scripps Research Institute Molecular Screening Center, 2007).

Structures are written as SMILES. Hit rate of the full screen: of about 16,000 compounds, about 80 (0.5%) were called active. What follows is part of a selection rich in actives, with near analogues and random picks from the rest. Values without a mark were called inactive. Rule as the data show it: active = activation above about 15%; inactive = the rest.

In the assay the target is Galanin receptor type 2 (Rattus norvegicus) (UniProt O08726). Put plainly: agonists of rat galanin receptor 2 (GALR2) (AID 833). The note with it: cell-based GALR2 agonist screen; at 10 µM; hits give high values.
Sequence of Galanin receptor type 2 (Rattus norvegicus) (O08726 whole entry, looked up): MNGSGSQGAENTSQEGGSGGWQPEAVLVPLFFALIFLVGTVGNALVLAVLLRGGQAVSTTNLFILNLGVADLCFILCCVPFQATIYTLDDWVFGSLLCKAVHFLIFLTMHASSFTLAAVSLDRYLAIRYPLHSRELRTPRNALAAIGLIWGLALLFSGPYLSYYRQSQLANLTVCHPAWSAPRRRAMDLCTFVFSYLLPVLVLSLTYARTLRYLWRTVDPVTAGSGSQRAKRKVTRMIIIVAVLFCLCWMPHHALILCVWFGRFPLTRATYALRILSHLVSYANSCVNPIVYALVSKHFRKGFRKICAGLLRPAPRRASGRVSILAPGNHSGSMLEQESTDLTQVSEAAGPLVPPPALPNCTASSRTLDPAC
Turning to `CSc1sc(C(=O)NC2CC2)c(-c2ccc(Cl)cc2)c1C#N`, the activation is -8.05%.

As for `CN(C)c1ccc(/C=C(\C#N)S(C)(=O)=O)c(Cl)c1`, the activation was -4.37%.

Regarding `NNC(=O)CC1C(=O)NCCN1Cc1c(Cl)cccc1Cl` (stereo unspecified), the activation was -5.38%.

Take `CC(=O)c1ccc(NC(=O)OC2CCSC2)cc1` (stereo unspecified): the activation was -4.49%.

For `O=S(=O)(c1ccc(Cl)c(Cl)c1)N1CCc2c([nH]c3ccccc23)C1C(F)(F)F` (stereo unspecified), the activation was -11.8%.

In the case of `O=c1c(-c2nc(-c3ccc(C(F)(F)F)cc3)no2)cnc2n1CCS2`, the activation is -4.47%.

Consider `N/C(=N\OC(=O)c1ccc(Cl)cc1)c1cccc(CS(=O)(=O)c2ccccn2)c1`, for which the activation is -8.52%.

As to `COc1cc(C=C(C#N)C#N)cc(OC(C)=O)c1OC(C)=O`, the activation is -8.12%.

As for `O=C1C=C(SCC(=O)c2ccccc2)SC(c2ccc(Cl)cc2)C1` (stereo unspecified), the activation is 6.17%.

Consider `CS(=O)(=O)/N=C(\N)c1ccncc1`, for which the activation is -6.47%.

With `Cc1nc(-c2cccnc2)nc(N2CCCN(Cc3ccc(F)cc3)CC2)c1Cl`, the activation was -9.09%.

Take `Cc1ccc(Sc2cc(C)c(C)cc2N)c(C)c1`: the activation is -6.96%.

Consider `COc1ccc(OC)c(CNC(=O)Cc2cccs2)c1`, for which the activation is -4.76%.

`Cc1onc(-c2ccccc2)c1C(=O)Nc1ccc(/C(C#N)=C/c2ccccn2)cc1`: the activation was -2.22%.

For `N#Cc1ccc(-c2csc(COc3ccccc3Cl)n2)cc1`, the activation was 34% (active).

In the case of `N#C/C(=C\c1cccs1)C(=O)NCCc1c[nH]c2ccccc12`, the activation is -5.34%.

Turning to `COC(=O)c1sccc1NC(=S)Nc1ccc(C)cc1`, the activation is -4.74%.

Consider `COC(=O)c1c(C(=O)OC)c2n(c1C)CCS2`, for which the activation was -6.88%.

As for `O=C(Oc1ccc(Cl)cc1)c1snnc1-c1ccccc1`, the activation is -5.24%.

As for `O=C(O)Cc1csc(NC(=O)CSc2nnnn2-c2ccc(O)cc2)n1`, the activation is -6.18%.

Take `CCOC(=O)c1c(NS(=O)(=O)c2cccc3nsnc23)sc(C)c1C`: the activation was -6.04%.

With `CSc1nsc(SC)c1C(=O)Nc1cc(C(F)(F)F)cc(C(F)(F)F)c1`, the activation was -4.92%.

Consider `FC(F)(F)c1csc(N/N=C/c2ccccc2Cl)n1`, for which the activation is -13.1%.

`Cc1cc(CNC(=O)c2cc(C)n(C)n2)no1`: the activation is 4.72%.

In the case of `O=C1NCCN1CCNS(=O)(=O)c1cc(Cl)sc1Cl`, the activation is -5.62%.

On to `COc1cccc(OCc2ccccc2)c1C#N`, for which the activation is -5.84%.

`O=C(O)c1cc(=O)[nH]c2c(Cl)cc(Cl)cc12`: the activation was -3.92%.

Regarding `Cc1noc(C)c1C(=O)c1c(C)[nH]n(-c2ccccc2)c1=O`, the activation was -4.7%.

For `Cc1nc(-c2ncc(-c3ccccc3)o2)c(C(F)(F)F)o1`, the activation was -5.66%.

Take `Cc1ccc(OC(=O)c2cccc([N+](=O)[O-])c2)c(Br)c1`: the activation was 1.69%.

`O=C(Nc1cccnc1Oc1ncnc2cc(Cl)ccc12)c1ccc(F)cc1`: the activation is -3.54%.

Turning to `Cc1cc(CNCC(O)C(F)(F)F)no1` (stereo unspecified), the activation was -7.81%.

As to `C=C(C)c1cccc(C(C)(C)NC(=O)CC(C)=O)c1`, the activation is -4.52%.

On to `O=S(=O)(O)Oc1c[nH]c2ccccc12`, for which the activation was -7.29%.

On to `CN(C)c1cccc2c1c(NC(=O)Nc1ccc(OCc3ccccc3)cc1)nn2C`, for which the activation was -3.92%.

Regarding `COc1ccc(S(=O)c2ccccc2C(=O)O)c(C(=O)O)c1` (stereo unspecified), the activation was -7.55%.

`O=C(Nc1ccc(C(F)(F)F)cc1)Nc1ccccc1C(=O)O`: the activation was -8.04%.

As to `O=S(=O)(CCSc1ccc(C(F)(F)F)cn1)CCSc1ccc(C(F)(F)F)cn1`, the activation was -4.73%.

As for `Cn1cc(Br)c(-c2ccc(NC(=O)Nc3ccc(Cl)cc3)cc2)n1`, the activation was -8.08%.

Consider `CC(C)(C)c1ccc(C(=O)CC(N)=O)cc1`, for which the activation was -7.09%.

`Fc1cccc(Cl)c1CSc1nccn1-c1cccnc1`: the activation was -3.88%.

For the compound `Clc1ccc(C=NCc2cccnc2)c(Cl)c1`, the activation is -5.42%.

Regarding `O=C(O)CC1(CC(=O)Nc2ccc(N3CCCCC3)cc2)CCCCC1`, the activation is -3.41%.

For `Cc1cccc(-c2noc(NC(=O)O/N=C/c3ccccc3)n2)c1`, the activation was -3.45%.

In the case of `Cc1[nH]c2ccccc2c1Sc1ccc(Cl)cc1`, the activation was -8.87%.

For `CCOC(=O)C(=CNc1nc(-c2ccc(Cl)cc2)cs1)C(=O)OCC`, the activation was -6.21%.

In the case of `CN(C)C(=O)Nc1ccc(C(C)(C)C)cc1`, the activation was -6.41%.

`Cc1cc(Cl)ccc1NC(=S)NNC(=S)Nc1ccc(F)cc1`: the activation is -1.79%.

As to `Cc1cc(C)nc(NC(=S)c2ccc(NC(=O)/C=C/C(=O)O)cc2)n1`, the activation was -5.82%.

Turning to `CCOc1ccc(NC(=S)N2CCC(c3ccccc3OC)CC2)cc1`, the activation is -6.67%.

As for `Cn1cnnc1SC/C=C/c1ccccc1`, the activation was -6.61%.

For the compound `Cc1oc(C(C)(C)C)cc1C(=O)NC1Cc2ccccc2C1`, the activation was -2.8%.

For `CCOC(=O)c1ccc(NC)c(N)c1`, the activation was -7.18%.

With `O=C(N[C@@H](Cc1ccc(O)cc1)C(=O)O)OCc1ccccc1`, the activation is -5.07%.

For `CN1CCN(c2ccc(NC(=O)c3ccccc3)cc2)CC1`, the activation was -7.3%.

Take `Cc1[nH]n(C)c(=O)c1C(=O)c1c(-c2c(Cl)cccc2Cl)noc1C`: the activation is -6.37%.

On to `COC(=O)c1ccc2snnc2c1`, for which the activation was -2.44%.

As to `O=C(NCc1cccnc1)Nc1cccc(NC(=O)NCc2cccnc2)c1F`, the activation was -10%.

As to `Cc1oc(-c2ccc(Cl)cc2)cc1C(=O)O/N=C(\N)Cc1nc2cccnc2n1C1CC1`, the activation was -4.62%.

As for `CC(C)[C@H]1COC(c2cccc(C3=N[C@@H](C(C)C)CO3)n2)=N1`, the activation is -5.78%.

Take `Cn1nnnc1SCC(=O)Nc1ccc(OC(F)(F)F)cc1`: the activation was -4.06%.

Take `Cn1c(SCC(=O)c2ccc(Cl)cc2)nnc1-c1cnccc1C(F)(F)F`: the activation was -8.49%.

As for `COc1cc(CCN=Cc2ccccc2O)c([N+](=O)[O-])cc1OC`, the activation was -0.09%.

In the case of `CCCCNc1nc(N)ns1`, the activation is -3.61%.

For the compound `CC(C)(C)NC(=O)NCC(c1ccc[nH]1)C(F)(F)F` (stereo unspecified), the activation is -6.65%.

On to `Cc1nnsc1-c1nnc(SCC(=O)c2ccc3c(c2)OCO3)n1C1CC1`, for which the activation was -3.99%.

As to `Cc1ccc(S(C)(=O)=NC(=O)NS(=O)(=O)Oc2ccc(Cl)cc2Cl)cc1` (stereo unspecified), the activation was -1.36%.

For the compound `O=C(NC(=O)c1ccno1)Nc1ccccc1Cl`, the activation is -3.51%.

Regarding `CN(NS(=O)(=O)c1ccc(C(F)(F)F)cc1)c1cnn(C)c(=O)c1Cl`, the activation was -5.39%.

For `N#CC(C#N)=Cc1cccn1-c1ccc(C(F)(F)F)cc1`, the activation was -6.03%.

For the compound `O=C1C=C(c2ccccc2)CN(C2CCCCC2)C1=O`, the activation was -2.8%.

Regarding `CCOC(=O)Cc1nnc(-c2ccc(Cl)cc2)o1`, the activation was -7.97%.

Consider `Cc1noc(C)c1C(=O)Oc1cccc2cccnc12`, for which the activation was 3.32%.

Regarding `Cc1cc(S(=O)(=O)Oc2ccc(OCc3ccccc3)cc2)c(C)cc1Cl`, the activation is -2.88%.

For the compound `N#Cc1sccc1Br`, the activation is -7.39%.

Consider `CC1=C(C(=O)O)N2C(=O)[C@H](NC(=O)[C@@H](N)c3ccccc3)C2SC1` (stereo partly specified), for which the activation was 22.8% (active).

Regarding `COc1ccc(C(=O)NNC(=O)c2c(OC)cc(C(F)(F)F)cc2C(F)(F)F)cc1`, the activation was -1.51%.

Take `Cc1noc(C)c1S(=O)(=O)Nc1cc(C(F)(F)F)ccc1N1CCOCC1`: the activation was -7.12%.

As to `COc1ccc(NC(=S)Nc2ccc(F)cc2F)c([N+](=O)[O-])c1`, the activation was -8.62%.

In the case of `c1ccc2c(c1)NC(C1Nc3ccccc3O1)O2` (stereo unspecified), the activation is -4.99%.

With `Fc1ccc(Oc2nc(Oc3ccc(F)cc3)nc(N3CCSCC3)n2)cc1`, the activation is -8.25%.

As for `O=C(Nc1ccc2c(c1)OCCO2)c1cnccn1`, the activation was 6.11%.

For the compound `O=c1[nH]c2ccccc2s1`, the activation is -3.62%.

For `COc1ccc(CCNC(=O)c2ccccc2-c2ccccc2C(=O)O)cc1OC`, the activation is -7.28%.

Regarding `COC(=O)/C(=C/c1ccccc1)c1ccccc1`, the activation was -1.48%.

Regarding `O=C(CSc1c(F)c(F)c(C(=O)O)c(F)c1F)Nc1cccc(C(F)(F)F)c1`, the activation is -5.69%.

For `O=C(Nc1ccccc1N1CCOCC1)NC1CCN(C(=O)OCc2ccccc2)CC1`, the activation was -4.03%.

`CC(C)(C)NC(=O)[C@@H]1C[C@@H]2CCCC[C@@H]2CN1C(=O)c1ccno1`: the activation was -7.29%.

In the case of `C#CC(C)(CC)OCC(O)CS(=O)(=O)O` (stereo unspecified), the activation is -5.43%.

On to `FC(F)(F)c1cccc(NC(=S)NNc2nccc(C(F)(F)F)n2)c1`, for which the activation was -8.08%.

As to `CC(C)N(C(=O)c1ccc(-c2ccccc2F)cc1)C(C)C`, the activation is -5.45%.

Turning to `O=C(Nn1cnnc1)c1ccc([N+](=O)[O-])cc1`, the activation is -2.79%.

Regarding `N#CC1(C#N)C(c2ccc(Cl)c(Cl)c2)C1(C#N)C#N`, the activation was -8.55%.

With `CN(C)CCC(O)c1ccc2c(c1)OCCCCO2` (stereo unspecified), the activation is -8.25%.

With `CCOC(=O)CCC(=O)OC(C(=O)c1ccccc1)c1ccccc1` (stereo unspecified), the activation is -6.88%.

Regarding `CCOC(=O)C(=CNNc1ccc(C(=O)O)cc1[N+](=O)[O-])C(=O)OCC`, the activation is -6.55%.

In the case of `COC(=O)c1c(C)noc1-c1ccno1`, the activation is -5.48%.

As to `CNC(=S)Nc1cscc1S(=O)(=O)c1ccc(Cl)cc1`, the activation was -6.95%.

For `Cc1ccc(N(C)NC(=O)Nc2ccc(Cl)cc2)nn1`, the activation was -6.34%.

Turning to `Cc1onc(-c2ccccc2Cl)c1NC(=O)N1c2ccc(F)cc2CCC1C` (stereo unspecified), the activation is -4.64%.

Regarding `Cc1onc(C(=O)NN)c1-c1csc(COc2ccccc2)n1`, the activation was -4.77%.
